HT1080-NT tox: kills 2HG-producing HT-1080-NT fibrosarcoma cells; 1.6% of 360,000 active; Potency, µM (series often up to 46.1 µM), most hits filed as cytotoxic; AID 686970; HT-1080-NT fibrosarcoma viability, CellTiter-Glo ATP luminescence, 48 h;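 also: NT is the 2HG producing partner of a matched IDH1 knockdown line; nearly all actives have a fitted effect of over 55% in size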
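Fibrosarcoma NT cells, 750 per well in 5% FBS RPMI, were exposed to compound for 48 hours. Viability: CellTiter-Glo luminescence.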
KB-3-1 cytotox: kills parental KB-3-1 adenocarcinoma cells; Potency, µM (titrated, usually from 46.1 µM), most hits filed as cytotoxic; KB-3-1 viability, CellTiter-Glo ATP luminescence, 72 h; 1.4% of 400,000 active; also: nearly all actives have a fitted effect of over 60% in size
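Luminescent ATP read-out (CellTiter-Glo) measures survival of drug-naive KB-3-1 cells after 72 h compound exposure at 37 °C. Titration series was screened from lowest to highest concentration, with DMSO vehicle plates as background controls.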
KB-V1 MDR tox: KB-V1 MDR subline cytotoxicity. KB-V1 MDR cells viability, CellTiter-Glo, 72 h. Potency, µM (highest dose often 46.1 µM), most hits filed as cytotoxic. 3.4% of 400,000 active. AID 1347076; also: nearly all actives have a fitted effect of over 60% in size
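Following 72 h at 37 degrees C with compound, KB-V1 cell viability was read by CellTiter-Glo luminescence, medium being phenol-red-free DMEM plus 10% FBS; concentration-response parameters came from normalized, curve-fitted qHTS data.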
SW480 rerep: DNA re-replication induction in SW480 cells | SW480 DNA re-replication, Hoechst DNA content imaging, 48 h | 1.8% of 340,000 active | Potency, µM (titrated, usually from 46.1 µM), actives largely listed as activators; also: nearly all actives have a fitted effect of over 55% in size
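First, 250 cells per well were seeded. Next, compound or vehicle (23 nL) was pinned in, plates sat 48 hr at 37 C. Finally Hoechst was added for 40 min before fluorescence scanning.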
HT1080 IDH1KD tx: toxicity to HT-1080 IDH1 knockdown cells (counter line); HT-1080 IDH1 knockdown viability, ATP luminescence, 48 h; Potency, µM (series often up to 46.1 µM), actives largely listed as cytotoxic; 2% of 360,000 active
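CellTiter-Glo luminescence after 48 h compound exposure at 37 degrees C of IDH1-knockdown HT-1080 cells in 5% FBS RPMI. %Activity scaled between DMSO wells and cell-free media wells, with curves fitted and assigned curve classes.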
MCF10A rerep: DNA re-replication induction in MCF 10a cells. MCF 10A DNA re-replication, Hoechst nuclear intensity, 48 h. Potency, µM (highest dose often 46.1 µM), hits mostly activators. 2.9% of 350,000 active; also: nearly all actives have a fitted effect of over 50% in size
Large screens that a line does not name were inactive; ! = not confirmed by another sample. Shown are actives, neighbours in structure and some others; about 8% of the full set was active somewhere. Calls follow the shape of the dose curve; as a rule, active = well fitted curve in the direction sought with a large enough effect; inconclusive = small, poorly fitted or top-dose-only effect, or another doubt; inactive = no such curve, though single readings can be large; an effect the other way counts as inactive or inconclusive.

Cc1cccc(NC(=S)N/N=C2/CCCCc3ccccc32)c1	KB-3-1 cytotox inconclusive, KB-V1 MDR tox 16.4µM, MCF10A rerep inconclusive
CCOc1ccccc1NC(=S)N(Cc1cc2ccc(C)cc2[nH]c1=O)CC1CCCN1CC (stereo not given)	HT1080-NT tox inconclusive, KB-3-1 cytotox 13µM, SW480 rerep inconclusive, MCF10A rerep inconclusive
O=C(NCCc1ccccn1)C1CCCN1S(=O)(=O)c1ccc(Cl)cc1 (stereo not given)	KB-V1 MDR tox inconclusive
COc1ccc(S(=O)(=O)Nc2ccc3c(c2)C(=O)N([C@H](C)CO)C[C@H](C)[C@@H](CN(C)C(=O)Nc2c(C)noc2C)O3)cc1	none
O=c1[nH]c(CN(CCc2ccccc2)S(=O)(=O)c2ccc(Cl)cc2)nc2ccccc12	KB-V1 MDR tox 3.26µM, SW480 rerep inconclusive
CCOc1cccc2sc(NC(=O)c3ccc(S(=O)(=O)N4CCCCC4)cc3)nc12	none (no result: HT1080-NT tox, SW480 rerep, HT1080 IDH1KD tx, MCF10A rerep)
CCOC(=O)N1CCN(C(=O)c2ccc3c(c2)N(C)C(=O)/C(=C\c2ccc(OCC)c(OC)c2)S3)CC1	KB-3-1 cytotox inconclusive, SW480 rerep 10.3µM, HT1080 IDH1KD tx inconclusive, MCF10A rerep inconclusive
c1cc2c(cc1-c1[nH]ncc1CN1C[C@H]3CC[C@H]1C3)OCO2	SW480 rerep 5.8µM
COc1cccc(CNC(=O)C23CN(Cc4ccccc4)CC2C(c2ccc([N+](=O)[O-])cc2)=NO3)c1 (stereo not given)	KB-V1 MDR tox 13µM
O=C(Nc1ccc(Cl)cn1)c1cnn2c1NC(=C1CC1)C=C2C(F)F	none (no result: HT1080-NT tox, SW480 rerep, HT1080 IDH1KD tx, MCF10A rerep)
COc1ccc(-n2c(C)cc(C3=NNC(=NC4CC4)SC3)c2C)cc1	HT1080-NT tox 23.1µM, KB-3-1 cytotox inconclusive, KB-V1 MDR tox inconclusive, SW480 rerep inconclusive, HT1080 IDH1KD tx 20.6µM, MCF10A rerep 9.2µM
O=C(/C=C/c1ccccc1)NC(NC(=S)Nc1ccc(C(=O)O)cc1)C(Cl)(Cl)Cl (stereo not given)	none
CC(C)Oc1ccc(C(=O)OC(C)C(=O)Nc2nc(-c3cccc([N+](=O)[O-])c3)cs2)cc1 (stereo not given)	none
CN(N)c1nc(-c2ccccc2)nnc1C(F)(F)F	none
COc1cccc(/C=c2\s/c(=C/C(=O)c3ccc(C)cc3)[nH]c2=O)c1OC	KB-V1 MDR tox inconclusive
Cc1cccc(/C=C2\Sc3ccc(C(=O)N4CCOCC4)cc3N(C)C2=O)c1	none
O=C(Nc1ccc(F)c(Cl)c1)C1CCN(c2ncnc3c2nc2n3CCCCC2)CC1	KB-V1 MDR tox inconclusive, SW480 rerep inconclusive
Cc1nn(Cc2ccc(C(=O)Nc3ccccc3F)cc2)c(C)c1Cl	MCF10A rerep 23µM
Cc1ccc(Nc2c(-c3ccc(N4CCOCC4)cc3)nc3cnccn23)cc1	SW480 rerep inconclusive, MCF10A rerep 18µM
Cc1ccc(-c2nc3ncccc3o2)cc1NC(=O)c1cccc(OCC(C)C)c1	none (no result: HT1080-NT tox, SW480 rerep, HT1080 IDH1KD tx, MCF10A rerep)
Cc1cc(C)c2nc(NNC(=O)c3ccc(S(=O)(=O)N4CCCC(C)C4)cc3)sc2c1 (stereo not given)	HT1080-NT tox inconclusive, KB-3-1 cytotox 4.1µM, SW480 rerep inconclusive, HT1080 IDH1KD tx inconclusive, MCF10A rerep 15µM
CC(=O)c1ccccc1NC(=O)c1ccc(OCc2c(C)noc2C)cc1	none
Cc1cccc2sc(NNC(=O)c3ccc(S(=O)(=O)N4CC(C)CC(C)C4)cc3)nc12 (stereo not given)	HT1080-NT tox inconclusive, KB-3-1 cytotox inconclusive, SW480 rerep 9.2µM, HT1080 IDH1KD tx 16µM, MCF10A rerep inconclusive
CC(=O)C1=NN(c2ccccc2)C(c2cccs2)N1c1ccc(N(C)C)cc1 (stereo not given)	HT1080-NT tox 7.08µM, KB-3-1 cytotox inconclusive, SW480 rerep inconclusive, HT1080 IDH1KD tx 2.51µM, MCF10A rerep inconclusive
C=CC(=O)O	none (no result: HT1080-NT tox, KB-3-1 cytotox, KB-V1 MDR tox, HT1080 IDH1KD tx)
COc1ccc2c(c1)c(=O)c(S(=O)(=O)c1ccc(C)c(C)c1)cn2CC(=O)Nc1ccccc1	none (no result: HT1080-NT tox, SW480 rerep, HT1080 IDH1KD tx, MCF10A rerep)
O=C(COC(=O)c1cc(-c2cccs2)nc2ccccc12)c1ccc(Br)cc1	none (no result: HT1080-NT tox, SW480 rerep, HT1080 IDH1KD tx, MCF10A rerep)
CC(Oc1ccccc1)C(=O)Nc1ccc(C(N)=O)cc1 (stereo not given)	MCF10A rerep inconclusive
Cc1ccc(/C=C2\SC(=S)N(C3CCS(=O)(=O)C3)C2=O)o1 (stereo not given)	SW480 rerep 16µM
c1ccc(-c2cc(NCCN3CCCCC3)c3ccccc3n2)cc1	HT1080-NT tox 21µM, KB-3-1 cytotox inconclusive, KB-V1 MDR tox inconclusive, SW480 rerep inconclusive, HT1080 IDH1KD tx 21µM
O=C(Nc1cccc(-c2cccc(Cl)c2)c1)C1CCN(Cc2ccon2)CC1	HT1080-NT tox inconclusive, KB-3-1 cytotox inconclusive, SW480 rerep inconclusive, HT1080 IDH1KD tx inconclusive
CCOc1ccccc1NC(=O)C1CCCN1C(=O)c1cccs1 (stereo not given)	none
CCOC(=O)C1C(=O)CC(C)(O)C(C(=O)OCC)C1/C=C/c1ccccc1 (stereo not given)	KB-V1 MDR tox 18.4µM
O=C(C[n+]1cccc(Br)c1)c1ccc(Br)cc1	none (no result: HT1080-NT tox, SW480 rerep, HT1080 IDH1KD tx, MCF10A rerep)
Fc1ccc(/C=N/Nc2nccnc2Cl)cc1	HT1080-NT tox inconclusive, KB-3-1 cytotox inconclusive, HT1080 IDH1KD tx inconclusive
CCN(CC)c1ccc(/C=N/Nc2nc(C)cc(C)n2)cc1	SW480 rerep 18.4µM, MCF10A rerep inconclusive
CNc1ccc(/C=C2\C=Cc3ccccc32)cc1	none (no result: HT1080-NT tox, SW480 rerep, HT1080 IDH1KD tx, MCF10A rerep)
Cc1ccc(NC(=S)/N=C(\N)Nc2nc(C)c3ccccc3n2)cc1C	KB-3-1 cytotox inconclusive, KB-V1 MDR tox inconclusive
CC1CCN(CC[S-])CC1.O.O.[Cl][Pt]	KB-3-1 cytotox 13µM, KB-V1 MDR tox inconclusive (no result: HT1080-NT tox, SW480 rerep, HT1080 IDH1KD tx, MCF10A rerep)
Cc1c(C(=O)C(=O)N2CC=C(c3ccccc3)CC2)c2ccccc2n1C	HT1080-NT tox 2.6µM, KB-3-1 cytotox 2.9µM, KB-V1 MDR tox 3.7µM, SW480 rerep 7.3µM, HT1080 IDH1KD tx 2.3µM, MCF10A rerep 2.3µM
Cc1sc2nc(CN3CCOCC3)nc(NCCc3ccccc3)c2c1C	KB-V1 MDR tox 8.2µM
COc1cc(OC)c(NC(=O)N2CCc3c(sc4c3CCCC4)C2c2ccccc2)cc1Cl (stereo not given)	none (no result: HT1080-NT tox, SW480 rerep, HT1080 IDH1KD tx, MCF10A rerep)
Cc1cccc(NC(=S)/N=C(\N)Nc2nc(C)c3cc(C)ccc3n2)c1	KB-V1 MDR tox 23µM, SW480 rerep inconclusive
CC[C@@]1(O)CC2CN(CCc3c([nH]c4ccccc34)[C@](C(=O)OC)(c3cc4c(cc3OC)N(C)C3[C@@](O)(C(=O)OC)C(OC(C)=O)[C@]5(CC)C=CCN6CC[C@@]43C65)C2)C1 (stereo not given in full)	SW480 rerep 0.67µM, MCF10A rerep inconclusive (no result: HT1080-NT tox, KB-3-1 cytotox, KB-V1 MDR tox, HT1080 IDH1KD tx)
CCOc1ccccc1NC(=O)c1ccccc1-c1nc(-c2ccccc2)no1	KB-3-1 cytotox inconclusive, KB-V1 MDR tox 8.2µM, SW480 rerep 23.1µM
CCc1ccc(CNC(=O)CN2C(=O)c3cccnc3Oc3ccc(C)cc32)cc1	none (no result: HT1080-NT tox, SW480 rerep, HT1080 IDH1KD tx, MCF10A rerep)
